Reference: PubChem BioAssay
The source made the active and inactive calls.

Assays:
[1] = small molecules captured by biotinylated probe aFSTL3 – biochemical, small-molecule microarray, fluorescence 635/667, stem cell growth factor project, primary screen (AID 1064); conditions: higher = more signal;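 further: measures binding of the biotinylated anti-FSTL3 antibody to printed compounds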
[2] = binders from COS7 lysate, DM2A8 probe, primary screen, torsin A project, cell lysate, small-molecule microarray, fluorescence 635/667 (AID 1065); conditions: higher = more signal, COS7 lysate expressing mutant human TOR1A
[3] = small molecules captured by biotinylated probe aFGF2 – biochemical, small-molecule microarray, fluorescence 635/667, stem cell growth factor project, primary screen (AID 1067); conditions: higher = more signal;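 further: measures binding of biotinylated aFGF2 protein to printed compounds on slides; z-score merges feature fluorescence and signal-to-noise across triplicate slides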
[4] = small molecules captured by biotinylated probe aFGF10 – biochemical, small-molecule microarray, fluorescence 635/667, stem cell growth factor project, primary screen (AID 1071); conditions: higher = more signal;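 further: score merges 667 nm spot intensity and signal to noise from triplicate slides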
[5] = molecular target: Neurogenic locus notch homolog protein 2 (Homo sapiens) (UniProt Q04721); test: small molecules binding Notch2 protein – biochemical, small-molecule microarray, 635 nm fluorescence, stem cell growth factors, primary screen (AID 1073); conditions: higher = more signal
[6] = molecular target: Pro-neuregulin-1, membrane-bound isoform (Homo sapiens) (UniProt Q02297); test: small molecules binding neuregulin-1 protein – biochemical, small-molecule microarray, fluorescence 635/667, psychiatric disease protein project, primary screen (AID 1075); conditions: NRG1 binding, 635 nm fluorescence, higher = more signal;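 further: score combines 667 nm spot fluorescence with signal to noise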
[7] = tested on: Neuregulin-1 EGF-like domain; test: small molecules binding NRG1 EGF domain – biochemical, small-molecule microarray, 635 nm fluorescence, primary screen (AID 1081); conditions: higher = more signal;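 further: binding of the protein to compounds printed on small-molecule microarray slides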
[8] = FRG1 expression reporter modulators in myotubes – cell-based, C2C12 myotubes, firefly/Renilla luciferase, luminescence, FRG1 inhibition for FSHD, primary screen (AID 1084); conditions: FRG1 promoter luciferase, higher = more signal, called active from +8 up or from −8 down
[9] = small molecules captured by biotinylated probe aFST – biochemical, small-molecule microarray, fluorescence 635/667, stem cell growth factor project, primary screen (AID 1086); conditions: higher = more signal;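 further: score merges 667 nm fluorescence with signal-to-noise of each printed compound spot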
[10] = binders of probe aHhip on microarray, primary screen, stem cell growth factor project, biochemical, small-molecule microarray, fluorescence 635/667 (AID 1087); conditions: higher = more signal;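 further: score merges spot fluorescence at 667nm with spot signal to noise ratio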
[11] = tested on: PRMT1 (protein arginine N-methyltransferase 1); test: small molecules binding arginine methyltransferase PRMT1 – biochemical, small-molecule microarray, 635 nm fluorescence, primary screen (AID 1088); conditions: higher = more signal;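 further: binding of Prmt1 protein to compounds spotted on small-molecule microarray slides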
[12] = growth effects on S. cerevisiae YJM789 – YJM789 clinical isolate, OD600, 24 h, basal, primary screen (AID 1089); conditions: higher = more signal, called active from +8 up or from −8 down;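 further: growth of clinical yeast isolate S. cerevisiae YJM 789 seeded 1000 cells per well; test concentration not given here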
[13] = S. pombe growth modifiers, basal conditions – strain 972, OD600, 24 h, no modulator, primary screen (AID 1090);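 further: basal condition with compound alone and no growth modifier present; test concentration not given here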; conditions: S. pombe 972 growth, higher = more signal, called active from +8 up or from −8 down
[14] = budding yeast growth modifiers under rapamycin – strain BY4716, OD600, 96 h, primary screen (AID 1091); further: test concentration not given here; conditions: S. cerevisiae BY4716 + rapamycin, higher = more signal, called active from +8 up or from −8 down
[15] = molecular target: Torsin-1A-interacting protein 2 (Homo sapiens) (UniProt Q8NFQ8); test: small molecules binding lysate-expressed LULL1 – cell lysate, human LULL1 lysate, 635/667 nm fluorescence, primary screen (AID 1092); conditions: small-molecule microarray, hLULL1 lysate binding, 635 nm fluorescence; higher = more signal;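 further: probe is lysate of COS7 cells overexpressing human LULL1; score merges per-feature 667 nm fluorescence with signal-to-noise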
[16] = optical density change of DRC41 E. coli – strain DRC41, OD650, 24 h, E. coli filamentation project, primary screen (AID 1093);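 further: MC1000 strain lacking acrAB efflux and sulA so SOS filamentation is blocked; test concentration not given here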; conditions: E. coli DRC41 growth, higher = more signal, called active from +8 up or from −8 down
[17] = probe aLefty2 binding to arrayed compounds – biochemical, biotinylated probe, 635/667 nm fluorescence, primary screen (AID 1094); conditions: small-molecule microarray, higher = more signal;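 further: score merges spot fluorescence near 667 nm with spot signal-to-noise ratio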
[18] = tested on: Noggin (protein binding on small-molecule microarray); test: small molecules binding Noggin protein – biochemical, 635/667 nm fluorescence, primary screen (AID 1095); conditions: 635 nm fluorescence, higher = more signal;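 further: score merges 667 nm feature fluorescence with signal to noise over triplicate slides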
[19] = molecular target: Neurogenic locus notch homolog protein 3 (Homo sapiens) (UniProt Q9UM47); test: small molecules binding NOTCH3 protein – biochemical, 635/667 nm fluorescence, primary screen (AID 1096); conditions: small-molecule microarray, 635 nm fluorescence, higher = more signal
[20] = probe aEGFR binding to arrayed compounds – biochemical, biotinylated probe, 635/667 nm fluorescence, primary screen (AID 1097); conditions: small-molecule microarray, higher = more signal;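 further: probe is a biotinylated anti-EGFR antibody binding compounds printed on slides; score combines fluorescence near 667 nm and signal to noise of each spot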

Chain of Neurogenic locus notch homolog protein 3 (Homo sapiens) (Q9UM47 whole entry, looked up): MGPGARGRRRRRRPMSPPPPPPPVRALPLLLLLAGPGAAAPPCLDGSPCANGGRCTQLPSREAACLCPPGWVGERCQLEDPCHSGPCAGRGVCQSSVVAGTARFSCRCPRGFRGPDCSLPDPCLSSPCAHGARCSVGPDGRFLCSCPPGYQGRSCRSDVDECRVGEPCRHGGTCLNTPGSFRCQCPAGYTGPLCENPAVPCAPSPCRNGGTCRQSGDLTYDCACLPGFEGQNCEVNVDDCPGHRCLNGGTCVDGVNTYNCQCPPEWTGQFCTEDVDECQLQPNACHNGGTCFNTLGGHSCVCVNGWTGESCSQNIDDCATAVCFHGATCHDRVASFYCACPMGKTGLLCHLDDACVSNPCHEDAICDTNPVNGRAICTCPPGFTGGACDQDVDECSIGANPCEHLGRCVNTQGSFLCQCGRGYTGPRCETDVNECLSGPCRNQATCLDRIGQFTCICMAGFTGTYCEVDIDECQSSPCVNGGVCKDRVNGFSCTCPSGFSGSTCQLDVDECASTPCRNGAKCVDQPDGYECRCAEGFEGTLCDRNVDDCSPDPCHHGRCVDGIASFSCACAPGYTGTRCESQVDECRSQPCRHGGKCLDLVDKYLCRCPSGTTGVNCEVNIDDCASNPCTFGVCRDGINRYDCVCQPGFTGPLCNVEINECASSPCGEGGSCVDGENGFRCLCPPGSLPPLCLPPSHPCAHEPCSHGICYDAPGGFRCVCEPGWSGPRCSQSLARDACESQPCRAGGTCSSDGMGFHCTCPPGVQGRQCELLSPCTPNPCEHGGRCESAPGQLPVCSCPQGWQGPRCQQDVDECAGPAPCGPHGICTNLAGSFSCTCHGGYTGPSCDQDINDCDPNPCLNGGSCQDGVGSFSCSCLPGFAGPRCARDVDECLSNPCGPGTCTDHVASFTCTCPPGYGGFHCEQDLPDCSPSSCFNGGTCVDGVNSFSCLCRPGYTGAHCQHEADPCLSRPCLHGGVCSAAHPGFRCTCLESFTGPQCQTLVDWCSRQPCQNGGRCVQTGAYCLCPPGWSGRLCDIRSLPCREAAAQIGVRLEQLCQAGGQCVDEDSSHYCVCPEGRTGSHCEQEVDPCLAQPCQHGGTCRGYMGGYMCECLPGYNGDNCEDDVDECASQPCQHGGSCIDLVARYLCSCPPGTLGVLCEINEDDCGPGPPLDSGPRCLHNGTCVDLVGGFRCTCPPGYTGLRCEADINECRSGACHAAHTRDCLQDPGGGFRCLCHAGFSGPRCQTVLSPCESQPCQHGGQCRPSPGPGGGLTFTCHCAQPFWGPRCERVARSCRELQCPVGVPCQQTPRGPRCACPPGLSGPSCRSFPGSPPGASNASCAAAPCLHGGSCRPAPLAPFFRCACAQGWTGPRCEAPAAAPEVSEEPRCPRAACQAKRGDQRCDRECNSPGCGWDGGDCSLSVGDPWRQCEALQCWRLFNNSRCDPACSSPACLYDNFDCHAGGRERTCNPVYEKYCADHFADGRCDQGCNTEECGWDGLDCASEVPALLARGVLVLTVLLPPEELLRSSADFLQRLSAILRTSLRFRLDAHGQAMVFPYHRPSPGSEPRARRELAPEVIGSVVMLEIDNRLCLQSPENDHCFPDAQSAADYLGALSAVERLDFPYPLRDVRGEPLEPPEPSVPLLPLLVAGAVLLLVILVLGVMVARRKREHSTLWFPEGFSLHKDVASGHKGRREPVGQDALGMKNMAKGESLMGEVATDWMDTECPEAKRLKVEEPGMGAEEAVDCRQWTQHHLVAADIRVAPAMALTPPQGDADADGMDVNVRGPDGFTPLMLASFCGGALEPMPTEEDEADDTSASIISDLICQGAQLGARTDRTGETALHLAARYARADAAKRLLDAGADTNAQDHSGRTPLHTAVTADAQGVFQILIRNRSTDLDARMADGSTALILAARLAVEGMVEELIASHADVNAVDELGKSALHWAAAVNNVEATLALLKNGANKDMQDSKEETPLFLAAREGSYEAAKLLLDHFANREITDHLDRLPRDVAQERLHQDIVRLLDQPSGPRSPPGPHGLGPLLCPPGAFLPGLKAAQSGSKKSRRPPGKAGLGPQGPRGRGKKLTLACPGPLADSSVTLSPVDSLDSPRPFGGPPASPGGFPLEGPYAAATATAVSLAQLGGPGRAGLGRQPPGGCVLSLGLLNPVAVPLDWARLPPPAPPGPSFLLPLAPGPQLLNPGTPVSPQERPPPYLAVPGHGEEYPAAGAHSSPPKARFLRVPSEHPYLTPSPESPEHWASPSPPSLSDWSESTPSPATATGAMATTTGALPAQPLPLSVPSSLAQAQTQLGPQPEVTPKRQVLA
Chain of Pro-neuregulin-1, membrane-bound isoform (Homo sapiens) (Q02297 whole entry, looked up, the tested form may be a part, canonical isoform): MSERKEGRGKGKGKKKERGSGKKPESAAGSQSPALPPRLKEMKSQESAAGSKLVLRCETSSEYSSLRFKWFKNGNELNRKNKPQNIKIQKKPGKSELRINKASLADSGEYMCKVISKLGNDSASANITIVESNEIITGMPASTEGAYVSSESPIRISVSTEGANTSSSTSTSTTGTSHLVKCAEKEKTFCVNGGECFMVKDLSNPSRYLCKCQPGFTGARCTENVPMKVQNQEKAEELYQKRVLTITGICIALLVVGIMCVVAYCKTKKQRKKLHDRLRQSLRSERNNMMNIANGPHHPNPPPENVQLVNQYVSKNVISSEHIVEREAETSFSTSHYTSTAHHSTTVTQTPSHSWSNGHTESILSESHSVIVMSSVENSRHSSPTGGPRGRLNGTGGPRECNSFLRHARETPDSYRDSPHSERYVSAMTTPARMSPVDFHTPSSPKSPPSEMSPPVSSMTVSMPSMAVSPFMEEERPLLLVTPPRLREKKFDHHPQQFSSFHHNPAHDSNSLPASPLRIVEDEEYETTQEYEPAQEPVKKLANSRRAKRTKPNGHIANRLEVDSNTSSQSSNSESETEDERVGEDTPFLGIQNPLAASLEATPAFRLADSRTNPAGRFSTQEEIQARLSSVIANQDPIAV
Chain of Torsin-1A-interacting protein 2 (Homo sapiens) (Q8NFQ8 whole entry, looked up): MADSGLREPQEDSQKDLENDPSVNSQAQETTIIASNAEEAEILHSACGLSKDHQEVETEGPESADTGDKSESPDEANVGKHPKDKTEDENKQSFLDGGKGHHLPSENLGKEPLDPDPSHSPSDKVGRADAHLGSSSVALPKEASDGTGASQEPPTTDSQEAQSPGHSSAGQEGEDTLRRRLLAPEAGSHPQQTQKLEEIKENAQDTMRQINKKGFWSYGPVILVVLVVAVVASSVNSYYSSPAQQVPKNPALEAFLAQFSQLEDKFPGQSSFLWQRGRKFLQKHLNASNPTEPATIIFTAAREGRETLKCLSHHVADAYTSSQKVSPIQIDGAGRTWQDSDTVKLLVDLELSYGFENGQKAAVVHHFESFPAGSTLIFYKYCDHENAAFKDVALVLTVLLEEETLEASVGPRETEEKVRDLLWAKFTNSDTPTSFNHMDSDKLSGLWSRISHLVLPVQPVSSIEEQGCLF

Compound	composite z-score [1]	composite z-score [2]	composite z-score [3]	composite z-score [4]	composite z-score [5]	composite z-score [6]	composite z-score [7]	z-score [8]	composite z-score [9]	composite z-score [10]	composite z-score [11]	z-score [12]	z-score [13]	z-score [14]	composite z-score [15]	z-score [16]	composite z-score [17]	composite z-score [18]	composite z-score [19]	composite z-score [20]
[N-]=[N+]=NCc1ccccc1C[C@]1(C(=O)NCCN2CCOCC2)N=C(c2ccc(OCCCO)cc2)O[C@H]1c1ccccc1N=[N+]=[N-]	0.446	0.57	0.0618	0.855	1.57	1.6	1.29	-0.653 (inactive)	1.25	-0.236	1.56	-0.886 (inactive)	0.246 (inactive)	2.86 (inactive)	2.73	1.16 (inactive)	0.149	-0.0313	1.1	0.0488
COCCOC(=O)N1C(=O)[C@@]2(c3cc(C#CCNC(N)=O)ccc31)[C@H](c1ccc(O)cc1)N1[C@H](c3ccccc3)[C@H](c3ccccc3)OC(=O)[C@H]1[C@@H]2C(=O)Nc1nc2ccccc2s1	0.764	0.172	-0.0736	0.826	1.27	0.787	0.297	-0.0332 (inactive)	0.522	-0.0994	0.902	-2.82 (inactive)	-1.55 (inactive)	-1.12 (inactive)	1.01	3.57 (inactive)	0.218	1.23	1.04	0.13
Cc1ccc(S[C@]2(C(=O)NCc3ccccc3)CC(=O)N(Cc3ccccc3)[C@@H]2c2ccc(CO)cc2)cc1	0.264	-0.443	-0.0165	0.793	-0.338	1.33	1.09	-2.33 (inactive)	-0.0886	-0.169	1.55	-0.349 (inactive)	-0.288 (inactive)	-0.0702 (inactive)	3.04	-0.927 (inactive)	-0.001	-0.9	-0.91	-0.272
CC(C)c1ccc(NN2C(C(O)c3c(F)cccc3Cl)C=CC3C(=O)N(c4ccccc4)C(=O)C32)cc1 (stereo not given)	1.07	0.177	0.0923	0.653	1.52	1.31	0.973	2.73 (inactive)	1.68	-0.139	1.48	0.808 (inactive)	1.83 (inactive)	1.63 (inactive)	3	-2.2 (inactive)	0.545	-0.041	1.07	0.431
COc1ccc([Si](C)(C)[C@@H]2[C@@H](CC(=O)N3CCC[C@H]3CO)O[C@]3(C(=O)N(C)c4c(Br)cc(C)cc43)[C@H]2C)cc1	-0.438	0.264	-0.105	0.113	1.04	0.776	0.9	-1.53 (inactive)	0.219	-0.0427	1.32	-1.69 (inactive)	-0.328 (inactive)	-0.827 (inactive)	2.52	-0.861 (inactive)	-0.0657	0.804	0.93	-0.0831
NCCCCCCNC(=O)[C@H]1C[C@H]2C(=O)NCC(=O)N2[C@H]1c1cccc(OCCO)c1	-0.196	0.615	-0.0647	0.477	0.363	0.933	1.13	1.03 (inactive)	0.0417	-0.0994	1.58	0.23 (inactive)	-1.12 (inactive)	-0.442 (inactive)	1.59	1.1 (inactive)	0.0537	1.5	1.15	-0.034
CCCCC=C[C@@H](NC(=O)c1cccs1)c1ccccc1	0.144	0.583	0.121	0.308	1.1	0.736	0.858	-3.42 (inactive)	0.409	0.913	-0.0502	0.464 (inactive)	0.845 (inactive)	1.72 (inactive)	2.01	-0.312 (inactive)	0.0812	-0.222	0.955	-0.0746
O=C(O)[C@@]1(Cc2ccccc2)N=C(c2ccc(OCCCO)cc2)O[C@H]1c1ccccc1	0.447	-0.647	-0.0819	0.0083	-0.738	1.91	0.923	-3.29 (inactive)	0.88	-0.126	1.48	0.552 (inactive)	-0.93 (inactive)	0.115 (inactive)	2.42	0.625 (inactive)	-0.126	0.454	0.793	-0.184
O=C1N(CCS(=O)(=O)c2ccccc2)Cc2ccccc2[C@H]2OC(c3ccc(OCCCO)cc3)=N[C@@]12CCS(=O)(=O)c1ccccc1	1.11	0.994	0.145	0.784	1.37	1.62	1.36	-2.53 (inactive)	0.593	-0.189	1.57	1.91 (inactive)	1.62 (inactive)	8.55 (active)	3.01	-0.409 (inactive)	0.417	0.894	1.06	0.162
